Drawing on PubChem BioAssay (NCI), this text covers growth for 21 molecules.

About 83,000 compounds went through this panel and 20% of them were active in at least one assay; those are over-represented in the sample as a whole.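 Treatment: one concentration, 48 hours, 96-well format. Scoring: percent growth, with anything below 10 considered active.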 A number with no mark means an inactive call. The source made the active and inactive calls.

Among the test systems are HCT-15 colon; HT29 colon; SNB-75 CNS; U251 CNS; SK-MEL-5 melanoma; UACC-62 melanoma; LOX IMVI melanoma; SK-MEL-28 melanoma; SNB-19 CNS; PC-3 prostate.
Common to all, as to assay: NCI-60 one-dose screen, 48 h (100 = growth as untreated, 0 = no growth, -100 = all killed)
Conditions in all cases: 10 µM unless noted

Take `Nc1nnnc2nc[nH]c12`: the growth in the experiment with HCT-15 colon was 20.9%; with HT29 colon it was 38.4%; with SNB-75 CNS, 45.8%; in the experiment with U251 CNS, 19.4%; with SK-MEL-5 melanoma, 33.8%; with UACC-62 melanoma, -50.9% (active). Besides, the growth in the experiment with LOX IMVI melanoma was 6.61% (active); with SK-MEL-28 melanoma, 14.8%.
Regarding `COP(=S)(N1CC1)N1CC1`, the growth in the experiment on HCT-15 colon is 109%; in the experiment with HT29 colon it was 103%; in the experiment with SNB-19 CNS, 112%; with U251 CNS, 108%; in the experiment with PC-3 prostate it was 91.9%; with SK-MEL-5 melanoma, 104%. The values for the growth with UACC-62 melanoma, in the experiment with LOX IMVI melanoma and with SK-MEL-28 melanoma were 109%, 104% and 114%, respectively.
`NC(N)=N/N=C\c1c[nH]c2ccc(Br)cc12`: the growth is 105% with HCT-15 colon; 92.3% with HT29 colon; 67.1% with SNB-19 CNS; 32.9% in the experiment with U251 CNS; 72.2% in the experiment with PC-3 prostate; 67.6% in the experiment with SK-MEL-5 melanoma. The growth in the experiment on UACC-62 melanoma was 101%; in the experiment with LOX IMVI melanoma, 93.7%; in the experiment with SK-MEL-28 melanoma, 100%.
For the molecule `CCN(CC)c1ccc2c(c1)OC(N)=C(C#N)C2c1cc(OC)c2c(c1)OCO2` (stereo unspecified), the growth with HCT-15 colon is 16.1%; in the experiment with HT29 colon, -9.44% (active); in the experiment with SNB-19 CNS, 40.1%; with U251 CNS it was 12.5%; in the experiment on PC-3 prostate, 30.9%; with SK-MEL-5 melanoma, -29.6% (active). Moreover, the results for the growth in the experiment on UACC-62 melanoma, with LOX IMVI melanoma and with SK-MEL-28 melanoma were 31.8%, 23.2% and 72.2%, respectively.
Turning to `C/C1=C/C(=O)O[C@@H]2C[C@@H](CC[C@H](C)/C=C\C=C\CC1)O[C@@](O)([C@@H]1CSC(=O)N1CO)C2`, the growth in the experiment with HCT-15 colon was 46.6%; with HT29 colon it was 8.8% (active); in the experiment with SNB-75 CNS, -41.5% (active); in the experiment on U251 CNS, 5.44% (active); in the experiment on SK-MEL-5 melanoma it was 29.5%; with UACC-62 melanoma, 29.2%. Besides, the growth in the experiment on LOX IMVI melanoma is 7.38% (active); in the experiment with SK-MEL-28 melanoma, -31.7% (active).
For the molecule `C1CCC([PH+](C2CCCCC2)C2CCCCC2[PH+](C2CCCCC2)C2CCCCC2)CC1.[Au].[CH-]1CCCCC1CC1CCCC[N-]1` (stereo unspecified), the growth in the experiment with HCT-15 colon is -36.9% (active); in the experiment on HT29 colon it was 1.89% (active); with SNB-19 CNS, -89% (active); in the experiment with U251 CNS it was -78.1% (active); in the experiment with PC-3 prostate, -22.2% (active); in the experiment with SK-MEL-5 melanoma, -99.8% (active). Also, the growth in the experiment on UACC-62 melanoma is -71% (active); in the experiment with LOX IMVI melanoma it was -97.2% (active); in the experiment with SK-MEL-28 melanoma, -70.5% (active).
Take `O=P1(NCCCl)OCCCN1CCCl` (stereo unspecified): the growth in the experiment with HCT-15 colon is 98.9%; in the experiment with HT29 colon it was 103%; with SNB-19 CNS, 111%; in the experiment on U251 CNS, 117%; in the experiment on PC-3 prostate, 93.7%; in the experiment on SK-MEL-5 melanoma, 112%. Moreover, the growth in the experiment on UACC-62 melanoma is 107%; in the experiment with LOX IMVI melanoma it was 99.8%; with SK-MEL-28 melanoma it was 116%.
Consider `CCOC(=O)CCC(NC(=O)C(Cc1ccc(N(CCCl)CCCl)cc1)NC=O)C(=O)OCC` (stereo unspecified), for which the growth in the experiment on HCT-15 colon was 36.3%; with HT29 colon, 62.3%; in the experiment with U251 CNS, 48.4%; with PC-3 prostate, 71.7%; with SK-MEL-5 melanoma, -70.1% (active); with UACC-62 melanoma, -37.7% (active). The growth with LOX IMVI melanoma is -78.3% (active); with SK-MEL-28 melanoma, -29.9% (active).
As for `COc1ccc(NC([Se])=NC23CC4CC(CC(C4)C2)C3)cc1`, the growth is 9.68% (active) in the experiment on HCT-15 colon; 5.56% (active) with HT29 colon; 15.7% in the experiment on SNB-19 CNS; -31% (active) in the experiment on U251 CNS; 7.99% (active) with PC-3 prostate; -85.5% (active) with SK-MEL-5 melanoma. The growth in the experiment with UACC-62 melanoma was -24.3% (active); with LOX IMVI melanoma it was 3.59% (active); in the experiment with SK-MEL-28 melanoma it was 13.2%.
For the molecule `CC(C)(C)C(=O)OCOP(=O)(NCc1ccccc1)C1CCCN(O)C1=O` (stereo unspecified), the growth with HCT-15 colon was 22.5%; in the experiment with HT29 colon it was 21.5%; with SNB-19 CNS it was 37.9%; with U251 CNS, 13.8%; in the experiment with PC-3 prostate, 67.7%; in the experiment on SK-MEL-5 melanoma, 31.2%. For the same molecule, the growth was 19.5% in the experiment on UACC-62 melanoma, 51.9% in the experiment with LOX IMVI melanoma and 17% with SK-MEL-28 melanoma.
On to `O=C(N/N=C\c1ccc(N(CCCl)CCCl)cc1Cl)c1cccnc1`, for which the growth with HCT-15 colon is 79.9%; in the experiment with SNB-75 CNS, 86.6%; in the experiment on SNB-19 CNS, 89%; in the experiment with U251 CNS it was 65.2%; in the experiment with SK-MEL-5 melanoma it was 72.6%; with UACC-62 melanoma it was -40.4% (active). Moreover, the growth in the experiment with LOX IMVI melanoma is 87.1%; in the experiment on SK-MEL-28 melanoma it was 98.5%.
`COC(=O)CCC1=C(C)c2cc3[n-]c(cc4nc(cc5[n-]c(cc1n2)c(CCC(=O)OC)c5C)C=C4C)cc3C.[Cd+2]`: the growth in the experiment with HCT-15 colon is 35.5%; in the experiment with HT29 colon, 28.8%; with SNB-19 CNS, 73.9%; with PC-3 prostate, 33.9%; in the experiment with SK-MEL-5 melanoma it was -7.46% (active); with UACC-62 melanoma it was 24.1%. For the same molecule, the growth is 44.3% in the experiment with LOX IMVI melanoma and 68.8% with SK-MEL-28 melanoma.
As to `COc1cc2c(cc1OCc1ccccc1)C(CC(C)C)=[N+](C)CC2`, the growth is 99.4% with HCT-15 colon; 63.3% in the experiment with HT29 colon; 69% with SNB-19 CNS; 62.8% in the experiment on PC-3 prostate; 75.9% with SK-MEL-5 melanoma; 81.9% in the experiment on UACC-62 melanoma. The growth in the experiment with LOX IMVI melanoma was 91.1%; in the experiment on SK-MEL-28 melanoma it was 95.1%.
As to `COc1ccc(C2=N[C@@H](Cc3ccccc3)C(=O)Nc3ccsc32)cc1`, the growth was 34.7% with HCT-15 colon; 17.9% with HT29 colon; 69.8% with SNB-19 CNS; 59.1% in the experiment with PC-3 prostate; 34.9% in the experiment on SK-MEL-5 melanoma; 16.9% in the experiment on UACC-62 melanoma. Besides, the values for the growth in the experiment with LOX IMVI melanoma and in the experiment with SK-MEL-28 melanoma were 47.6% and 54.5%, respectively.
Take `CC1=C(O)[C@@](C)(CCCCC[C@H](C)CCCCc2ccc(O)cc2)OOC1=O`: the growth in the experiment on HCT-15 colon is 98.3%; in the experiment on HT29 colon, 105%; in the experiment with U251 CNS, 92.8%; with PC-3 prostate, 75.4%; in the experiment on SK-MEL-5 melanoma it was 102%; in the experiment on UACC-62 melanoma, 79.2%. For the same molecule, the growth with LOX IMVI melanoma is 69.8%; with SK-MEL-28 melanoma it was 114%.
With `O=C(N/N=C\c1ccc(N(CCCl)CCCl)cc1)c1cccc([N+](=O)[O-])c1`, the growth with HCT-15 colon is 98.7%; in the experiment on SNB-75 CNS, 60%; in the experiment on SNB-19 CNS, 77.3%; in the experiment on U251 CNS it was 73.9%; in the experiment with SK-MEL-5 melanoma, 93.9%; in the experiment on UACC-62 melanoma, 77.9%. Moreover, the growth in the experiment on LOX IMVI melanoma was 83.4%; with SK-MEL-28 melanoma it was 108%.
On to `CC[C@H](C)[C@H](NC(=O)C12CC(NC(C)=O)(C1)C2)C(=O)N(C)[C@H](C[C@@H](OC(C)=O)c1nc(C(=O)N[C@@H](Cc2ccccc2)C[C@H](C)C(=O)OC)cs1)C(C)C`, for which the growth was 29.3% with HCT-15 colon; 5.65% (active) in the experiment with HT29 colon; 50.9% in the experiment on SNB-19 CNS; 11.6% with U251 CNS; 15.4% in the experiment with PC-3 prostate; -6.58% (active) with SK-MEL-5 melanoma. For the same molecule, the results for the growth in the experiment with LOX IMVI melanoma and with SK-MEL-28 melanoma were 16.5% and 61%, respectively.
Consider `COc1cc(C=C2c3ccccc3C(=O)c3ccccc32)ccc1OCCCCOc1cc2c(cc1OC)C(=O)N1CCCC1C=N2` (stereo unspecified), for which the growth with HCT-15 colon was -75.6% (active); in the experiment with HT29 colon, -64.6% (active); in the experiment with SK-MEL-5 melanoma it was -92.4% (active); with UACC-62 melanoma it was -90.1% (active); with LOX IMVI melanoma, -100% (active); in the experiment on SK-MEL-28 melanoma it was -82.8% (active).
Consider `C1CCC2(CC1)OOCNCOO2`, for which the growth is 99.3% in the experiment with HCT-15 colon; 97.7% with HT29 colon; 113% with SNB-19 CNS; 105% in the experiment on U251 CNS; 98% in the experiment with PC-3 prostate; 93.5% in the experiment on SK-MEL-5 melanoma. Also, the growth in the experiment on UACC-62 melanoma is 113%; with LOX IMVI melanoma, -76.6% (active); in the experiment on SK-MEL-28 melanoma, 110%.
For `CN(C)C(=O)Oc1ccc(Br)cc1`, the growth was 105% in the experiment on HCT-15 colon; 109% in the experiment with HT29 colon; 107% in the experiment on SNB-19 CNS; 98.3% in the experiment on U251 CNS; 97.1% with PC-3 prostate; 98.8% with SK-MEL-5 melanoma. Further, the growth is 113% in the experiment with UACC-62 melanoma, 96.4% in the experiment on LOX IMVI melanoma and 104% with SK-MEL-28 melanoma.
In the case of `Clc1ccc(CO/N=C(\Cn2ccnc2)c2ccc(Cl)cc2Cl)c(Cl)c1`, the growth with HCT-15 colon was 6.36% (active); with HT29 colon, -19.4% (active); with SNB-19 CNS, 17.7%; in the experiment on U251 CNS, -21.2% (active); with PC-3 prostate it was 4.16% (active); with SK-MEL-5 melanoma, -93.5% (active). Moreover, the growth was 1.19% (active) in the experiment on UACC-62 melanoma, -47.4% (active) in the experiment on LOX IMVI melanoma and 28% with SK-MEL-28 melanoma.
